Laboratory results taken from PubChem BioAssay (NCATS).
Results filed as inconclusive are left out. A call without a number means that no potency is given here. Values without a mark were called inactive. Calls of active or inactive are those of the source. Unless noted, calls come from the whole dose curve; as a rule, active = well fitted curve in the direction sought with a large enough effect; inconclusive = small, poorly fitted or top-dose-only effect, or another doubt; inactive = no such curve, though single readings can be large; an effect the other way counts as inactive or inconclusive.

Tests used:
[1] = qHTS Assay for Identification of Small Molecule Agonists for Hypoxia Response Element Signaling Pathway (AID 914; active = well fitted activation curve with a large enough effect in the signal ratio, with a control signal flat, not every such curve was filed as active; the % refers to the signal ratio; note: potency is the fitted concentration of half-maximal effect); conditions: ME-180 (cervical carcinoma) HRE-bla reporter, beta-lactamase ratio, CoCl2, 17 h; activation: hits give high values
Outline: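 Compounds in a titration series were added to ME-180 reporter cells alongside an EC50 level of CoCl2. After 17 hours, beta-lactamase activity was read as the 460nm/530nm emission ratio of CCF4, giving AC50 values.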

[2] = target: Cytochrome P450 2D6 (Homo sapiens) (UniProt P10635); test: qHTS Assay for Inhibitors and Substrates of Cytochrome P450 2D6 (AID 891); conditions: recombinant CYP2D6, luciferin-ME EGE luminescence; series mostly up to 11.4 µM; note: nearly all actives have a fitted effect of over 60% in size; note: potency is the fitted concentration of half-maximal effect
Outline: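 Luminescent read-out of luciferin formed by 5 nM human CYP2D6 demethylating 30 uM Luciferin-ME EGE (Km level) over 60 min at room temperature after NADPH regeneration addition. Data normalized to full inhibition by 1.43 uM quinidine.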

[3] = target: Cytochrome P450 2C9 (Homo sapiens) (UniProt P11712); test: qHTS Assay for Inhibitors and Substrates of Cytochrome P450 2C9 (AID 883); conditions: recombinant CYP2C9, luciferin-H luminescence, 60 min; series mostly up to 11.4 µM; note: potency is the fitted concentration of half-maximal effect; nearly all actives have a fitted effect of over 60% in size
Outline: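 Luminescent read-out of deoxyluciferin hydroxylation, normalized to 57uM sulphaphenazole (AC100). Reaction: 10nM enzyme, 100uM Luciferin-H (equal to KM), 25mM KPO4, 10 min compound preincubation, then 60 min with NADPH regeneration, both at 37C.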

[4] = test system: CP201; test: qHTS profiling for inhibitors of Plasmodium falciparum proliferation (AID 504749); note: nearly all actives have a fitted effect of over 60% in size; conditions: P. falciparum in erythrocytes, SYBR Green DNA, 72 h; series mostly up to 28.7 µM
Outline: (§1)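 In a 72 h erythrocytic culture (37 C, humidified, 5% CO2) at 2.5% hematocrit and 0.3% starting parasitemia, compounds were tested; SYBR Green I in detergent lysis buffer stained parasite DNA overnight.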

[5] = test system: CP262; test: as above; conditions: P. falciparum in erythrocytes, SYBR Green DNA, 72 h; series mostly up to 28.7 µM
Outline: as §1

[6] = test system: CP266; test: as above; conditions: P. falciparum in erythrocytes, SYBR Green DNA, 72 h; series mostly up to 28.7 µM
Outline: as §1

[7] = test system: CP268; test: as above; conditions: P. falciparum in erythrocytes, SYBR Green DNA, 72 h; series mostly up to 28.7 µM
Outline: as §1

[8] = test system: CP269; test: as above; conditions: P. falciparum in erythrocytes, SYBR Green DNA, 72 h; series mostly up to 28.7 µM
Outline: as §1

[9] = test system: CP291; test: as above; conditions: P. falciparum in erythrocytes, SYBR Green DNA, 72 h; series mostly up to 28.7 µM
Outline: as §1

[10] = test system: CP297; test: as above; conditions: P. falciparum in erythrocytes, SYBR Green DNA, 72 h; series mostly up to 28.7 µM
Outline: as §1

[11] = test system: CP305; test: as above; conditions: P. falciparum in erythrocytes, SYBR Green DNA, 72 h; series mostly up to 28.7 µM
Outline: as §1

[12] = test system: CP315; test: as above; conditions: P. falciparum in erythrocytes, SYBR Green DNA, 72 h; series mostly up to 28.7 µM
Outline: as §1

[13] = test system: CP325; test: as above; conditions: P. falciparum in erythrocytes, SYBR Green DNA, 72 h; series mostly up to 28.7 µM
Outline: as §1

[14] = test system: DIV17; test: as above; conditions: P. falciparum in erythrocytes, SYBR Green DNA, 72 h; series mostly up to 28.7 µM
Outline: as §1

[15] = test system: FAB9; test: as above; conditions: P. falciparum in erythrocytes, SYBR Green DNA, 72 h; series mostly up to 28.7 µM
Outline: as §1

[16] = test system: JCK; test: as above; conditions: P. falciparum in erythrocytes, SYBR Green DNA, 72 h; series mostly up to 28.7 µM
Outline: as §1

[17] = test system: PAD; test: as above; conditions: P. falciparum in erythrocytes, SYBR Green DNA, 72 h; series mostly up to 28.7 µM
Outline: as §1

[18] = test system: TAB109; test: as above; conditions: P. falciparum in erythrocytes, SYBR Green DNA, 72 h; series mostly up to 28.7 µM
Outline: as §1

[19] = test system: ATS95; test: as above; conditions: P. falciparum in erythrocytes, SYBR Green DNA, 72 h; series mostly up to 28.7 µM
Outline: as §1

[20] = test system: CP215; test: as above; conditions: P. falciparum in erythrocytes, SYBR Green DNA, 72 h; series mostly up to 28.7 µM
Outline: as §1

Cytochrome P450 2D6 (Homo sapiens), sequence (P10635 whole entry, looked up): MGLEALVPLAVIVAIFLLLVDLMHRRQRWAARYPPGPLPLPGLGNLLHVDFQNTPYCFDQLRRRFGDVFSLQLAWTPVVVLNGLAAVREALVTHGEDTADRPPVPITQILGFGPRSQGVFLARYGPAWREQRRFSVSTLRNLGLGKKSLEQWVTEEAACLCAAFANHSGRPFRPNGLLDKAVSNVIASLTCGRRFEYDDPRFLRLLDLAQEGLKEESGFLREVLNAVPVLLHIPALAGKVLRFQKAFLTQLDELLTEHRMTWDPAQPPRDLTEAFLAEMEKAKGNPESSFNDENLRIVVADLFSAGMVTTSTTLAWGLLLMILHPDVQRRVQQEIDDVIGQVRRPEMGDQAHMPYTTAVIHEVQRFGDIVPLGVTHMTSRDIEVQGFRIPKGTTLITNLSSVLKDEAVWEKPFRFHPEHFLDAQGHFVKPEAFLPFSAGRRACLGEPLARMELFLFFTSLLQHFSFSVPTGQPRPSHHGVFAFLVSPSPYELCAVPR
Cytochrome P450 2C9 (Homo sapiens), sequence (P11712 whole entry, looked up): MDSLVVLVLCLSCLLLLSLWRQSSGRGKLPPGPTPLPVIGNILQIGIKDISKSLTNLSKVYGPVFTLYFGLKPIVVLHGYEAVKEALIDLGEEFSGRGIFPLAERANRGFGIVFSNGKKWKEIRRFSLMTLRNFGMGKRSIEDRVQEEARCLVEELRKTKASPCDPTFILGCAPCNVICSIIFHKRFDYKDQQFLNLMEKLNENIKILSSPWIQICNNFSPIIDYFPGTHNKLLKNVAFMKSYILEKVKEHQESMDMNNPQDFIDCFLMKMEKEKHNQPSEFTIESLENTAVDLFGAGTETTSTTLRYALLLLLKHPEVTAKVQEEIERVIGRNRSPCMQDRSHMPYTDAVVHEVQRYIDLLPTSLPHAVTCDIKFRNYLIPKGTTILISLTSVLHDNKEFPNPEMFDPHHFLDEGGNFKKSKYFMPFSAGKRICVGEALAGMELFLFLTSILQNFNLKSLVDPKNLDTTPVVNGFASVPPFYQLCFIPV

CN1CCN(c2ncc3nc(-c4cccs4)c(=O)n(C[C@H]4CCCO4)c3n2)CC1
Potency [1]: 3.16 µM (active)

O=[N+]([O-])c1cccc(/C=N\Nc2ccc3ccccc3n2)c1O
Potency [2]: 3.16 µM (active)

Cc1cc(O)c(-c2cc(O)c(C)cc2O)cc1O
Potency [3]: 1.26 µM (active) | Potency [2]: inactive

C[C@H](CCC(=O)O)[C@H]1CC[C@@H]2[C@H]3[C@@H](C[C@@H](O)[C@]21C)[C@]1(C)CC[C@H](O)C[C@@H]1C[C@@H]3O
Potency [4]: inactive | Potency [5]: inactive | Potency [6]: inactive | Potency [7]: inactive | Potency [8]: inactive | Potency [9]: inactive | Potency [10]: inactive | Potency [11]: inactive | Potency [12]: inactive | Potency [13]: inactive | Potency [14]: inactive | Potency [15]: inactive | Potency [16]: inactive | Potency [17]: inactive | Potency [18]: inactive

O=C(O)[C@@H](O)[C@@H](O)[C@H](O)C(=O)CO
Potency [19]: inactive | Potency [4]: inactive | Potency [20]: inactive | Potency [5]: inactive | Potency [6]: inactive | Potency [7]: inactive | Potency [8]: inactive | Potency [9]: inactive | Potency [10]: inactive | Potency [11]: inactive | Potency [13]: inactive | Potency [14]: inactive | Potency [15]: inactive | Potency [16]: inactive | Potency [17]: inactive | Potency [18]: inactive

COc1ccc2ccccc2c1/C=C\C(=O)c1ccccc1
activation [1]: 22.5%

Cc1onc(-c2c(F)cccc2Cl)c1C(=O)N[C@@H]1C(=O)N2[C@H]1SC(C)(C)[C@H]2C(=O)O
Potency [19]: inactive | Potency [4]: inactive | Potency [20]: inactive | Potency [6]: inactive | Potency [7]: inactive | Potency [8]: inactive | Potency [9]: inactive | Potency [10]: inactive | Potency [11]: inactive | Potency [13]: inactive | Potency [14]: inactive | Potency [15]: inactive | Potency [16]: inactive | Potency [17]: inactive | Potency [18]: inactive

CC1(C)S[C@@H]2[C@H](NC(=O)Cc3ccccc3)C(=O)N2[C@@H]1C(=O)O
Potency [19]: inactive | Potency [4]: inactive | Potency [20]: inactive | Potency [5]: inactive | Potency [6]: inactive | Potency [7]: inactive | Potency [8]: inactive | Potency [9]: inactive | Potency [10]: inactive | Potency [11]: inactive | Potency [12]: inactive | Potency [13]: inactive | Potency [14]: inactive | Potency [15]: inactive | Potency [16]: inactive | Potency [17]: inactive | Potency [18]: inactive

COc1ccc(C(=O)CCN(C)C)c2ccccc12
Potency [3]: 3.98 µM (active)
